Out of some 1,400 compounds screened, about 380 (27%) were called active.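 The calls were made as follows: active = mean inhibition above 50% across duplicate retests at 10 µM; inactive = the rest.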 This is one part of the list.

The nature of this test: yeast NALP1 reporter signal suppression – S. cerevisiae, luminescence, single concentration, NALP1 inhibitor project, confirmation (AID 488841).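 Also: plate controls were DMSO in galactose medium for no effect and cells in plain SD medium for full effect.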 The conditions noted are these: S. cerevisiae NALP1/ASC/Caspase-1 reporter, beta-gal luminescence; at 10 µM; stronger effect = higher value.
By inhibition is commonly meant the drop in the measured response relative to a control, in per cent. Consider `COc1ccc(C2NCCc3c2[nH]c2ccccc32)cc1CSc1nc2ccccc2s1` (stereo unspecified), for which the inhibition is 45.4% (inactive).
On to `O=C(COc1cccc2ccccc12)N1CCN(c2ccccc2)CC1`, for which the inhibition was 48.1% (inactive).
For `C=CCc1cccc(/C=N/c2nc3ccccc3n2CC)c1O`, the inhibition is 15.8% (inactive).
In the case of `Clc1ccc(OCCCN2CCCC2)cc1Cl`, the inhibition is 39.5% (inactive).
As for `Cc1cccc(C(=O)NNC(=O)CN2C(=O)c3ccccc3C2=O)c1`, the inhibition was 24.9% (inactive).
In the case of `CCCc1[nH]nc2c1C(c1ccoc1)C(C#N)=C(N)O2` (stereo unspecified), the inhibition is 37.9% (inactive).
In the case of `Cc1ccc(C)c(NC(=O)c2ccc(OC(=O)c3ccco3)cc2)c1`, the inhibition is 36.8% (inactive).
Regarding `COC(=O)C1=C(C)NC(C)=C(C(=O)OC)C1c1ccc(OC(=O)c2oc3ccccc3c2C)c(OC)c1`, the inhibition was 10.6% (inactive).
Then `CCN1/C(=C/c2ccc3cc(C)ccc3[n+]2CC)Sc2ccccc21`, with 101% (active); and `COc1ccc(CCNCc2ccc(OCc3ccccc3)cc2)cc1`, with 78.5% (active).
Consider `CN(c1ccccc1)c1ccc(/C=C/[N+](=O)[O-])cc1`, for which the inhibition is 95% (active).
Turning to `COc1ccc(CNc2nc(C)c([N+](=O)[O-])c(C)c2C#N)cc1`, the inhibition is 29.2% (inactive).
Turning to `CCCNC(=O)c1cc2c3ccccc3n(C)c2s1`, the inhibition was 69.2% (active).
Then `Cn1c(SCC(=O)NC(c2ccccc2)c2ccccc2)nnc1-c1cccs1`, with 34% (inactive); and `CCC(C)NCCOc1cccc(Br)c1` (stereo unspecified), with 26.1% (inactive); and `CN(C)c1ccc(/C=N/NC(=O)c2nnn(-c3nonc3N)c2CN(C)c2ccccc2)cc1`, with 25.6% (inactive).
With `CCOC(=O)/C(=N\Nc1ccc(Cl)cc1)c1csc(Nc2ccccc2)n1`, the inhibition was 27.4% (inactive).
`O=C(c1cnn2ccccc12)N1CCc2ccccc21`: the inhibition was 58% (active).
`CCOC(=O)c1cc([N+](=O)[O-])c([N+](=O)[O-])cc1NC(C)=O`: the inhibition was 24.9% (inactive).
Regarding `CC1CCCC(C)N1C(=O)CN1CCN(c2nc(-c3ccc(F)cc3)cs2)CC1` (stereo unspecified), the inhibition is 19.6% (inactive).
Next, `COC(=O)C(Cc1ccccc1)NC(=O)COc1ccc(C(C)(C)C)cc1` (stereo unspecified): 36.6% (inactive); `O=C(COC(=O)C1(c2ccccc2F)CCCC1)N1CCOCC1`: 17.6% (inactive); `Cc1ccccc1N(CC(=O)N/N=C/c1ccccc1Cl)C(=O)c1ccccc1`: 32% (inactive).
With `Cn1nc(-c2ccc(Cl)cc2)nc2c(=O)n(C)c(=O)nc1-2`, the inhibition was 97.7% (active).
In the case of `Fc1ccccc1-c1ccc(/C=N/Nc2nc3ccccc3[nH]2)o1`, the inhibition is 60.4% (active).
As to `Cc1nc(NC(=O)CCc2ccccc2)ccc1Br`, the inhibition was 64% (active).
In the case of `CCCCNC1CCS(=O)(=O)C1` (stereo unspecified), the inhibition was 24% (inactive).
As to `CCSc1nnc(-c2ccncc2)n1Cc1ccccc1`, the inhibition was 35.8% (inactive).
Take `CC(NC(=O)/C(C#N)=C/c1ccc(Cl)c([N+](=O)[O-])c1)c1ccccc1` (stereo unspecified): the inhibition is 51.1% (active).
For the molecule `N#C/C(=C\c1ccc([N+](=O)[O-])o1)c1nc2ccccc2[nH]1`, the inhibition is 24.8% (inactive).
In the case of `CCOC(=O)COc1ccc2ccccc2c1/C=C/[N+](=O)[O-]`, the inhibition was 99.7% (active).
Take `O=C(Nc1cccc(F)c1)c1ccc(CSc2ccccc2)o1`: the inhibition was 37.8% (inactive).
Next, `CCCCOC(=O)Oc1ccc2c(=O)c(Oc3cc(C)cc(C)c3)coc2c1`: 45.8% (inactive); `CC(C)(C)C(=O)NC1CCN(S(=O)(=O)c2ccc(C(F)(F)F)cc2)CC1`: 18.1% (inactive).
Then `CN(C)C(CNC(=O)CCCOc1ccccc1)c1ccco1` (stereo unspecified), with 30.6% (inactive); and `Cc1cc(C)n(C(C[N+](=O)[O-])c2ccc(Cl)cc2)n1` (stereo unspecified), with 92% (active); and `CCCCN(CC)S(=O)(=O)c1ccccc1`, with -8.3% (inactive).
Then `Cn1nc(NC(=O)C(C)(C)C)c2c(F)cccc21`, with 8.45% (inactive); and `COc1ccc(NC(=O)N2CCC(CO)(CC3CCCCO3)CC2)c(OC)c1` (stereo unspecified), with 29.4% (inactive); and `O=C1CC(Sc2nnnn2-c2ccccc2)C(=O)N1c1cccc(Cl)c1` (stereo unspecified), with 59.5% (active).
For the molecule `CCOC(=O)COc1ccccc1/C=C\[N+](=O)[O-]`, the inhibition is 101% (active).
For `O=C(/C=C/c1c[nH]c2ccccc12)c1ccccc1`, the inhibition is 80.5% (active).
As to `CCOc1cc(/C=N/NC(=O)c2nn(C)cc2Br)ccc1OCc1ccccc1Cl`, the inhibition was 20.8% (inactive).
As to `O=C(N/N=C/c1cc2c3c(c1O)CCCN3CCC2)c1ccccc1O`, the inhibition was 25.8% (inactive).
As to `O=C(c1ccc(Br)o1)N(c1ccccn1)C1CCCCC1`, the inhibition is 41.8% (inactive).
In the case of `O=C(CCl)Nc1nc(-c2ccco2)c(-c2ccco2)s1`, the inhibition is 32.2% (inactive).
For `COC(=O)c1ccc(Cn2cnc3c(cnn3-c3ccc(Cl)cc3)c2=O)o1`, the inhibition is 34.6% (inactive).
As to `CCC1(CC)Cc2ccccc2C(Nc2c(C)n(C)n(-c3ccccc3)c2=O)=N1`, the inhibition is 21.4% (inactive).
Next, `C#CCN(C)CCCOc1ccc(Cl)cc1Cl`: 55.1% (active); `CC1CC(C)CN(S(=O)(=O)c2ccc(C(=O)NCc3ccc4c(c3)OCO4)cc2)C1` (stereo unspecified): 24.1% (inactive).
Then `CCn1c(C(=O)N2CCc3ccccc3C2)cc2oc3ccccc3c21`, with 32.4% (inactive).
Then `CSc1nnc(-c2cc3c(s2)-c2ccccc2CC3)o1`, with 56.6% (active).
Consider `Oc1oc(-c2ccccc2)nc1C=Nc1cccc2ccccc12`, for which the inhibition is 40.1% (inactive).
On to `Cc1onc(-c2ccccc2Cl)c1C(=O)N1C=CC(C(F)(F)F)=NCC1`, for which the inhibition is 65.7% (active).
Next, `Cc1c(N)c(C(C)(C)C)cc(C(C)(C)C)c1[N+](=O)[O-]`: 29.1% (inactive); `O=C(CSCc1cnn(-c2ccccc2)c1-n1cccc1)NCc1ccc2c(c1)OCO2`: 50% (active).
As to `CN(CC(=O)NC(=O)NCc1ccccc1)Cc1cccc(Cl)c1Cl`, the inhibition is 32.5% (inactive).
Turning to `O=C1/C(=C\c2cccnc2)CN(Cc2ccccc2)C/C1=C\c1cccnc1`, the inhibition is 22.2% (inactive).
For the molecule `CCOCCCNCc1ccc(OCc2ccccc2Cl)cc1`, the inhibition was 49.2% (inactive).
With `N#Cc1ccc(-c2ccc(Cl)cc2)nc1SCC(=O)c1cccc(Cl)c1`, the inhibition was 26.4% (inactive).
Take `CCOC(=O)C1=C(O)c2ccccc2C(=O)/C1=C\c1ccc(C)cc1`: the inhibition is 30.2% (inactive).
As to `c1ccc(COc2ccc(OCCN3CCCCC3)cc2)cc1`, the inhibition is 35.1% (inactive).
Next, `Cc1ccc(OCc2nc(-c3ccc(Cl)cc3)n[nH]2)cc1`: 66.9% (active); `CCOc1cccc(N2C(=O)CC(N3CCN(c4ccc(S(=O)(=O)CC)cc4)CC3)C2=O)c1` (stereo unspecified): 30.9% (inactive).
With `CCn1c2ccccc2c2cc(NC(=O)c3ccc(C)c([N+](=O)[O-])c3)ccc21`, the inhibition was 42.1% (inactive).
On to `Cc1ccccc1OCCCSc1nc2ccccc2[nH]1`, for which the inhibition was 63% (active).
On to `COc1ccc(OC)c(S(=O)(=O)Nc2ccc(O)c3ccccc23)c1`, for which the inhibition is 32.9% (inactive).
As for `CCOC(=O)c1cc(-c2ccc(OC)cc2)nc2c1c(C)nn2CCC#N`, the inhibition is 49.9% (inactive).
For `CCOc1ccc(/C=C/C(=O)c2ccccc2)cc1OC`, the inhibition is 53.2% (active).
`Cc1c(Cl)sn(-c2ccc(Cl)cc2)c1=O`: the inhibition is 73.5% (active).
Regarding `COc1ccc2cc(/C=N/O)c(Cl)nc2c1`, the inhibition was 46.1% (inactive).
Consider `CCCCCCOc1ccc(OC(=O)c2ccncc2)cc1`, for which the inhibition was 24.9% (inactive).
As for `Cc1ccc(CN2CCN(/N=C/c3cccs3)CC2)cc1`, the inhibition is 34.5% (inactive).
In the case of `Cc1cccc(Oc2nc(CN3CCOCC3)nc3sc4c(c23)CCCC4)c1`, the inhibition is 51.5% (active).
With `C=C(C)C(=O)Nc1cccc(C(C)=O)c1`, the inhibition was 10.3% (inactive).
Next, `CC(C)C(=O)c1cc2c(cc1NC(=O)Nc1cccc3ccccc13)OCCO2`: 28.3% (inactive); `CCOC(=O)C(=O)C1=C(N2CCOCC2)/C(=C\c2ccc(F)cc2)CC1`: 33.4% (inactive).
Consider `O=C1/C(=C/c2cccnc2)SC(=S)N1C1CCS(=O)(=O)C1` (stereo unspecified), for which the inhibition was 44.6% (inactive).
`COc1ccc(CCn2c(C(C)C)nc3c(c(=O)c4ccccc4n3C)c2=O)cc1`: the inhibition is 25.9% (inactive).
For the molecule `O=C(N1CCN(c2ccccn2)CC1)C(Cl)(Cl)Cl`, the inhibition is 60.1% (active).
Regarding `O=C(NCC1CCCO1)C(c1cccs1)N(Cc1cccs1)C(=O)Cn1nnc(-c2cccs2)n1` (stereo unspecified), the inhibition is 28.1% (inactive).
With `O=[N+]([O-])c1ccc(N2CCN(C(=S)Nc3ccccc3)CC2)cc1`, the inhibition was 32% (inactive).
In the case of `CNCc1ccccc1Sc1cc(O)ccc1O`, the inhibition is 26.8% (inactive).
Next, `COc1ccc(NC(=O)c2sc(N3CCOCC3)nc2-c2ccccc2)c(OC)c1`: 48.4% (inactive); `Clc1ccc(Nc2ccc(NCc3ccccc3)nn2)cc1`: 75.7% (active).
Turning to `CC(=O)c1c(C)oc2c1C(=O)c1ccccc1C2=O`, the inhibition was 35.8% (inactive).
Take `C=CCc1ccc(OCCCOc2ccc(C)cc2OC)c(OC)c1`: the inhibition is 30.9% (inactive).
On to `COc1ccccc1C/C(N)=N/OC(=O)c1cccc([N+](=O)[O-])c1C`, for which the inhibition is 37.2% (inactive).
Consider `Cc1cc(N/N=C/c2cccc(Cl)c2)nc(NCc2ccccc2)n1`, for which the inhibition is 44.8% (inactive).
Take `Cc1cc(N2C(=O)C=CC2=O)c([N+](=O)[O-])cc1C`: the inhibition is 41.7% (inactive).
`Clc1ccc2c(N/N=C/c3ccc(Br)cc3)ccnc2c1`: the inhibition is 47.6% (inactive).
Regarding `Cc1cccc2sc(N(CCCN(C)C)C(=O)c3sc4ccccc4c3Cl)nc12`, the inhibition is 35.9% (inactive).
Next, `COn1c2c(c3c4nonc4ccc31)CCCC2`: 30.4% (inactive).
Regarding `O=C(COC(=O)Cc1c(F)cccc1Cl)NCCC1=CCCCC1`, the inhibition is 37.5% (inactive).
As for `COc1ccc(CCNC(=O)c2sc3cc(C)ccc3c2Cl)cc1`, the inhibition is 35.8% (inactive).
With `CCOc1cc(-c2c(C)c(C)nc(N)c2C#N)ccc1O`, the inhibition was 30.4% (inactive).
As to `O=C(Nc1ccc(Nc2ccccc2)cc1)C(Cl)Cl`, the inhibition is 78.8% (active).
As to `CCOc1ccc(NC(=O)/C=C/c2ccccc2)c([N+](=O)[O-])c1`, the inhibition was 31.1% (inactive).
Regarding `CCOCCCn1c(=NC(C)=O)c(C(=O)OCC)cc2c(=O)n3ccccc3nc21`, the inhibition is 23.1% (inactive).
Regarding `O=C(Oc1ccc(/C=N/NC(=O)c2ccccc2O)cc1)c1ccccc1`, the inhibition is 30.9% (inactive).
`COc1ccc(C2=NN3C(=O)c4c(ccc(OC)c4OC)C3C2)cc1` (stereo unspecified): the inhibition is 37.6% (inactive).
`COc1ccc(C)cc1NC(=O)c1ccc(CN2CCN(c3ccccc3)CC2)cc1`: the inhibition was 47.2% (inactive).
Regarding `Cc1cc(=O)n2ccccc2c1C#N`, the inhibition was 9.65% (inactive).
Then `O=C(N/N=C/c1cc(Cl)ccc1O)c1ccc(Br)cc1`, with 43.6% (inactive); and `CCN1/C(=C\c2ccc3ccccc3[n+]2CC)Sc2cc(C)ccc21`, with 98.2% (active).
Then `COc1ccc(C2=C/C(=C/c3cccnc3)C(=O)O2)cc1OC`, with 40.3% (inactive); and `NNC(=S)NCc1cccnc1`, with 24.5% (inactive); and `COc1cc2nc(Cl)nc(N3CCN(C)CC3)c2cc1OC`, with 39.5% (inactive).
With `COc1ccc(-c2csc3ncnc(Oc4cccc5ccc(C)nc45)c23)cc1`, the inhibition is 67.6% (active).
Then `CCN(CC1COc2ccccc2O1)S(=O)(=O)c1ccc(C)cc1` (stereo unspecified), with 39.2% (inactive); and `O=C(OC1CCOC1=O)c1cc(-c2ccc(Br)cc2)nc2ccccc12` (stereo unspecified), with 21% (inactive); and `CCCC(=O)c1ccc(-c2ccccc2)cc1`, with 52.4% (active).
Then `O=C(CSc1nc(-c2ccccc2)cs1)Nc1cccc([N+](=O)[O-])c1`, with 47.1% (inactive); and `O=c1c(F)cn(C2CCCO2)c(=O)n1Cc1c(F)cccc1Cl` (stereo unspecified), with 26.9% (inactive); and `CCCCCCCCCCCCCCCC[n+]1ccc(C(N)=O)cc1`, with 81.4% (active).
`O=C(O)CCCCc1nc2ccccc2s1`: the inhibition was 14.6% (inactive).

The values above are taken from PubChem BioAssay AID488841 (Sanford-Burnham Center for Chemical Genomics, 2010).
